Laboratory results from PubChem BioAssay (EPA / NIEHS).
Some compounds were tested as several samples or in several runs, with calls that do not always agree. Calls of active or inactive are those of the source. Rule for the calls: active = hit-call score of the fitted dose curve at least 0.9, where 1 is the maximum; inactive = score below 0.9.

Biological target: Transcription factor E2F1 (Homo sapiens) (UniProt Q01094)
Experiment: ATG_E2F_CIS: Attagene CIS-FACTORIAL HepG2 Assay for human E2F Transcription Factor 1 (AID 2282935)
Conditions: HepG2 Attagene cis-reporter, E2F reporter RNA transcripts; actives raise or lower the signal
Description: ATG_CIS is a cell-based, multiplexed-readout assay that uses HepG2, a human liver cell line, with measurements taken at 24 hours after chemical dosing in a 24-well plate.ATG_E2F_CIS is one of 52 assay component(s) measured or calculated from the ATG_CIS assay. It is designed to make measurements of mRNA induction, a form of inducible reporter, as detected with fluorescence intensity signals by Reverse transcription polymerase chain reaction (RT-PCR) and Capillary electrophoresis technology.Data from the assay component ATG_E2F_CIS was analyzed into 1 assay endpoint. This assay endpoint, ATG_E2F_CIS, was analyzed with bidirectional fitting relative to DMSO as the negative control and baseline of activity. Using a type of inducible reporter, measures of mRNA for gain or loss-of-signal activity can be used to understand the reporter gene at the transcription factor-level as they relate to the gene E2F1. Furthermore, this assay endpoint can be referred to as a primary readout, because this assay has produced multiple assay endpoints where this one serves a reporter gene function. To generalize the intended target to other relatable targets, this assay endpoint is annotated to the dna binding intended target family, where the subfamily is E2F transcription factor.
Human liver HepG2 cells are transiently transfected with multiple reporter transcription units (MRTUs) in 6-well plates using FuGene 6 reagent (Roche; 3 ml FuGene/1 mg DNA). The MRTU constructs are regulated by a cis-regulating element (promoter). […] A major difference between the CIS and TRANS system is that in CIS activities of endogenous TFs are measured, whereas the TRANS assay evaluates changes in activities of exogenous, chimeric NR-Gal4 proteins. […] At the end of 24 hour incubation, total RNA was isolated using TriZol reagent (Invitrogen). The isolated RNA is then reverse-transcribed using oligo(dT) primer and Mo-MLV reverse transcriptase (Invitrogen) with DNAse I (Ambion) treatment for 30 min. The one-tenth of the produced cDNA was amplified by PCR using Taq DNA polymerase (Invitrogen) and two reporter sequence-specific primers. The PCR products were fluorescently labeled by primer extension with 6-arboxyfluorescein (6-FAM) 5'-labeled reporter sequence-specific primer (2 min at 95 C, 20 s at 68 C and 10 min at 72 C) and these products were digested with 5U of HpaI (New England Biolabs) for 2h at 37 C. The fragments were purified using Qiaquick PCR columns (Qiagen), analyzed on an ABI 3130xL genetic analyzer (Applied Biosystems) with peak positions identified by using a set of X-rhodamine (ROX)-labeled MapMarker1000 molecular weight standards (BioVentures). The raw capillary electrophoresis data was processed using Attagraph software (Attagene).

Sequence of Transcription factor E2F1 (Homo sapiens) (Q01094 whole entry, looked up): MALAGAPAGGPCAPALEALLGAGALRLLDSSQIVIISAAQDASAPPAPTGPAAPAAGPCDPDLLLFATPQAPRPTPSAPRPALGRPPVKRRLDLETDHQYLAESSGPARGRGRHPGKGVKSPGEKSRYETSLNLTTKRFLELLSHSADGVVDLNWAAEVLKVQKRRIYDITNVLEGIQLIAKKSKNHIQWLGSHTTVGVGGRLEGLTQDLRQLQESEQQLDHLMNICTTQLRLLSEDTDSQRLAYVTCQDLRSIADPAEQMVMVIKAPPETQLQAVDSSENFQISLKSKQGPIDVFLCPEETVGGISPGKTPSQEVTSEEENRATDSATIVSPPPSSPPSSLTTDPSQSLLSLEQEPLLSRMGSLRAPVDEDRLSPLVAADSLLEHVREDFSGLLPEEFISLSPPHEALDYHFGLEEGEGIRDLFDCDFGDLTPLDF

**Q.** How did the outcome turn out when `CC(C1CC1)C(O)(Cn1cncn1)c1ccc(Cl)cc1` (stereo not given) was run?
**A.** inactive

**Q.** `CC(C)N(C(=O)SCC(Cl)=C(Cl)Cl)C(C)C` was tested. Which outcome did it give?
**A.** inactive

**Q.** With `C=C(C)[C@H]1Cc2c(ccc3c2O[C@@H]2COc4cc(OC)c(OC)cc4[C@@H]2C3=O)O1` as the compound, how does the outcome read?
**A.** inactive

**Q.** Which outcome does the source give for `CCCOc1nn(C(=O)NS(=O)(=O)c2ccccc2C(=O)OC)c(=O)n1C` here?
**A.** inactive

**Q.** `CNC(=O)Oc1cccc2c1OC(C)(C)O2` was tested. Which outcome did it give?
**A.** inactive

**Q.** How did the outcome turn out when `CCC(=NOC/C=C/Cl)C1=C(O)CC(C2CCOCC2)CC1=O` (stereo not given) was run?
**A.** inactive

**Q.** How did the outcome turn out when `CN(C)C(=O)Nc1cccc(C(F)(F)F)c1` was run?
**A.** inactive

**Q.** Which outcome does the source give for `COP(=O)(NC(C)=O)SC` (stereo not given) here?
**A.** inactive

**Q.** Which outcome does the source give for `CC(Oc1cccc(Cl)c1)C(=O)O` (stereo not given) here?
**A.** inactive

**Q.** With `Nc1c(Cl)cc([N+](=O)[O-])cc1Cl` as the compound, how does the outcome read?
**A.** inactive

**Q.** For `CC(COc1ccc(Oc2ccccc2)cc1)Oc1ccccn1` (stereo not given), which outcome is on record?
**A.** inactive

**Q.** Which outcome does the source give for `CCOP(=S)(OCC)Oc1ccc2c(C)c(Cl)c(=O)oc2c1` here?
**A.** inactive

**Q.** With `CCCOCC(=Nc1ccc(Cl)cc1C(F)(F)F)n1ccnc1` as the compound, how does the outcome read?
**A.** inactive

**Q.** `CSC1=N[C@@](C)(c2ccccc2)C(=O)N1Nc1ccccc1` was tested. Which outcome did it give?
**A.** inactive

**Q.** Which outcome does the source give for `C#CCC1=C(C)C(OC(=O)C2C(C=C(C)C)C2(C)C)CC1=O` (stereo not given) here?
**A.** inactive

**Q.** Which outcome does the source give for `CCOP(=O)(SC(C)CC)N1CCSC1=O` (stereo not given) here?
**A.** inactive

**Q.** Which outcome does the source give for `CCOP(=S)(OCC)SCCSCC` here?
**A.** inactive

**Q.** With `Cc1ccn2nc(S(=O)(=O)Nc3c(F)cccc3F)nc2n1` as the compound, how does the outcome read?
**A.** inactive

**Q.** For `C#CC(C)(C)NC(=O)c1cc(Cl)cc(Cl)c1`, which outcome is on record?
**A.** inactive

**Q.** `CON=C(C(=O)OC)c1ccccc1CON=C(C)c1cccc(C(F)(F)F)c1` was tested. Which outcome did it give?
**A.** inactive

**Q.** `C[Si](Cn1cncn1)(c1ccc(F)cc1)c1ccc(F)cc1` was tested. Which outcome did it give?
**A.** inactive

**Q.** How did the outcome turn out when `CCOP(=S)(OCC)Oc1ccc([N+](=O)[O-])cc1` was run?
**A.** inactive

**Q.** With `CCNc1nc(Cl)nc(NC(C)(C)C#N)n1` as the compound, how does the outcome read?
**A.** inactive

**Q.** `CCOP(=S)(OCC)Oc1cc(C)nc(C(C)C)n1` was tested. Which outcome did it give?
**A.** inactive

**Q.** How did the outcome turn out when `COc1cc(OC)nc(Sc2cccc(Cl)c2C(=O)O)n1` was run?
**A.** inactive

**Q.** For `Nc1nc(N)nc(NC2CC2)n1`, which outcome is on record?
**A.** inactive

**Q.** Which outcome does the source give for `CNc1cnn(-c2cccc(C(F)(F)F)c2)c(=O)c1Cl` here?
**A.** inactive

**Q.** `CCOP(=S)(Oc1cnc(C(C)(C)C)nc1)OC(C)C` (stereo not given) was tested. Which outcome did it give?
**A.** inactive

**Q.** Which outcome does the source give for `O=c1ccc(=O)[nH][nH]1` here?
**A.** inactive

**Q.** Which AC50 does the source give for `O=[N+]([O-])c1cc(C(F)(F)F)c(Cl)c([N+](=O)[O-])c1Nc1ncc(C(F)(F)F)cc1Cl` here?
**A.** 9.39 µM (active)

**Q.** And the outcome?
**A.** inactive

**Q.** How did the outcome turn out when `CSc1nc(NC(C)C)nc(NC(C)C)n1` was run?
**A.** inactive

**Q.** With `CCc1cnc(C2=NC(C)(C(C)C)C(=O)N2)c(C(=O)O)c1` (stereo not given) as the compound, how does the outcome read?
**A.** inactive

**Q.** With `CCOP(=S)(OCC)OC(Cl)C(Cl)(Cl)Cl` (stereo not given) as the compound, how does the outcome read?
**A.** inactive

**Q.** Which outcome does the source give for `CCCSP(=O)(OCC)Oc1ccc(Br)cc1Cl` (stereo not given) here?
**A.** inactive

**Q.** `CCC(CC)Nc1c([N+](=O)[O-])cc(C)c(C)c1[N+](=O)[O-]` was tested. Which outcome did it give?
**A.** inactive

**Q.** Which outcome does the source give for `N#CSCSC#N` here?
**A.** inactive

**Q.** With `CC[C@H](C)[C@H]1O[C@]2(C=C[C@@H]1C)C[C@@H]1C[C@@H](C/C=C(\C)[C@@H](O[C@H]3C[C@H](OC)[C@@H](O[C@H]4C[C@H](OC)[C@@H](NC)[C@H](C)O4)[C@H](C)O3)[C@@H](C)/C=C/C=C3\CO[C@@H]4[C@H](O)C(C)=C[C@@H](C(=O)O1)[C@]34O)O2` as the compound, how does the outcome read?
**A.** inactive

**Q.** How did the outcome turn out when `C[N+]1(C)CCCCC1` was run?
**A.** inactive

**Q.** How did the outcome turn out when `CC1(C(=O)Nc2ccc(O)c(Cl)c2Cl)CCCCC1` was run?
**A.** inactive
